ALDH1A1 inh = ALDH1A1 (human) enzyme inhibition. Potency, µM (doses to about 75.3 µM), inactives show at the highest dose activity, negative = inhibition, usual class: inhibitors. hit rate 7.3% among 220,000. Purified ALDH1A1, NADH fluorescence, propionaldehyde substrate. P00352; active = well fitted inhibition curve with a large enough effect, not every such curve was filed as active; inconclusive = small, poorly fitted or top-dose-only effect, or another doubt; inactive = no such curve, though single readings can be large or run the other way;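 also: plate controls were no enzyme wells and a reference inhibitor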
Target sequence (P00352 whole entry, looked up): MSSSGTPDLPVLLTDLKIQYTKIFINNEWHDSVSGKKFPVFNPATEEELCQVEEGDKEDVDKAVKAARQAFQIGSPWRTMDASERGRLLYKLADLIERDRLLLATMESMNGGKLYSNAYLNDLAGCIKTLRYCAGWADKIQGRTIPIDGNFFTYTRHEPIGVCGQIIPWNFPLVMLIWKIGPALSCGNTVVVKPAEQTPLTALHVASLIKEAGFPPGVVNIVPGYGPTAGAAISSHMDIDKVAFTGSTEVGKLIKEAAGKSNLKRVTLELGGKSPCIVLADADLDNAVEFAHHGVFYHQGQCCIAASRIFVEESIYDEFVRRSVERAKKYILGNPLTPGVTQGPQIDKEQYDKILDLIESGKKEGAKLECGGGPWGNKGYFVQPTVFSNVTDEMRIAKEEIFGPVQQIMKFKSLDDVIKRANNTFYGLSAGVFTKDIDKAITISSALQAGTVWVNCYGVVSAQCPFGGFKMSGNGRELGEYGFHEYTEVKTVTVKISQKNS
HPGD block = blocks human HPGD enzyme activity; hit rate 4.3% among 150,000; P15428; purified HPGD, NADH fluorescence kinetic, PGE2 substrate; AID 894; Potency, µM, inactives show top-dose activity change, negative = inhibition, most hits filed as inhibitors; active = well fitted inhibition curve with a large enough effect, not every such curve was filed as active; inconclusive = small, poorly fitted or top-dose-only effect, or another doubt; inactive = no such curve, though single readings can be large or run the other way; also: % is scaled to controls: 0 for no effect and ±100 for the full control effect
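20 nM HPGD preincubated 15 min at room temperature with compound in 50 mM Tris-HCl pH 8, 0.01% Tween 20. Started with 1 mM NAD+ and 30 uM prostaglandin E2; NADH fluorescence (360/450 nm) read 5 times over 30-s intervals, last minus first.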
Lamin A splicing = modulators of lamin A splicing | Potency, µM (series often up to 46.1 µM), for the others: at the top dose ratio change, negative = inhibition, actives largely listed as inhibitors | AID 1487 | HeLa LMNA splicing GFP/RFP minigene ratio, 48 h | hit rate 0.01% among 200,000; active = well fitted inhibition curve with a large enough effect in the signal ratio, with a control signal flat, not every such curve was filed as active; inconclusive = small, poorly fitted or top-dose-only effect, or effect the other way, or a change in a side signal; the % refers to the signal ratio; also: % is scaled to controls: 0 for no effect and ±100 for the full control effect
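S3 HeLa stable clones carrying a lamin A-EGFP splicing minigene plus DsRed2 were seeded at 600 cells/well in Opti-MEM with 2% FBS, pin-dosed and incubated 48 h at 37°C. Acumen cytometry (488 nm) gave the GFP/RFP total-intensity ratio.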
HTT aggregate = inhibitors of mutant huntingtin aggregate formation in PC12 cells; PC12 HttQ103-GFP aggregates, Acumen cytometry, 40 h; Potency, µM (top dose mostly 46.1 µM), for inactives: at the top dose activity change, negative = inhibition, hits mostly inhibitors; hit rate 1.1% among 220,000; also: % is scaled to controls: 0 for no effect and ±100 for the full control effect; nearly all actives have a fitted effect of over 60% in size
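Aggregates are detected as GFP objects 1–25 µm with signal 6 STDEV over background in lysates of induced PC12 cells. These carry Huntingtin exon 1 with 103 glutamines fused to GFP under an ecdysone promoter; compounds titrated.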
HTT cytoprotect = Huntington cell model cytoprotection by ATP luminescence | PC12 HTT-Q103 induced, cytoprotection, ATP luminescence, 40 h | Potency, µM (titrated, usually from 56.4 µM), for inactives: cytoprotection (ATP increase), usual class: activators | hit rate 0.14% among 230,000; also: % of control where 0% means no effect; nearly all actives have a fitted effect of over 45% in size
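Huntington model: PC12 line, ecdysone-inducible HTTQ103 exon1–GFP, tebufenozide 100 nM. Test articles in a dose series. Endpoint luminescence from cellular ATP.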
Starred values were filed as active, the others as inactive; u = inconclusive; x = no result given; [ ] = dose if it differs, or a comment. Only some compounds are listed: those with a hit (about 8.8% of all), similar ones and a draw of the others. Unless noted, calls follow the shape of the dose curve; as a rule, active = well fitted curve in the direction sought with a large enough effect; inconclusive = small, poorly fitted or top-dose-only effect, or another doubt; inactive = no such curve, though single readings can be large; an effect the other way counts as inactive or inconclusive. Potency is read from the fitted curve at half-maximal effect.

SMILES	ALDH1A1 inh	HPGD block	Lamin A splicing	HTT aggregate	HTT cytoprotect
CCn1c2ccccc2c2cc(NC(=O)CSc3nnc(-c4ccccc4)o3)ccc21	u	-13%	u	-14%	-36%
COc1ccccc1Cn1nnc2c(=O)[nH]c(C3CCN(C(=O)c4ccc(C)cc4)CC3)nc21	1%	u	25%	7%	1%
Cc1cc(-c2ccccc2)c(C#N)c(SCC(N)=O)n1	13µM*	-13%	10%	-22%	-13%[10 µM]
Fc1ccccc1CSc1nnc(-c2cccnc2)o1	-2%	x	x	-7%	-22%
O=C(CN(Cc1ccco1)C(=O)CNS(=O)(=O)c1ccc(F)cc1)NCCc1ccccc1	4%	-7%	-4%	-11%	5%
N#CCCn1c(=O)c(-c2cccs2)nc2cnc(N3CCOCC3)nc21	u	x	12%	x	-8%
CCCc1c(OCC(O)COc2ccc3c(=O)cc(C(=O)O)oc3c2CCC)ccc(C(C)=O)c1O (stereo not given)	-11%	18µM*	x	x	-3%
Cc1ccc(N(Cc2cccs2)C(=O)Nc2cccc(Cl)c2)cc1	x	x	-3%[46 µM]	x	x
COc1ccc(C=O)cc1COc1ccc(F)cc1F	8.9µM*	32µM*	-9%	-2%[9.22 µM]	-33%
COc1cccc(-n2c(SCC(=O)OC(C)C)nnc2-c2cccnc2)c1	-6%	22µM*	13%	3%	11%[10 µM]
Cc1cccc2[nH]c3c(N4CCC5(CC4)OCCO5)ncnc3c12	u	u	u	22µM*	-55%
CC(C)NC(=S)N1CCN(c2ncccn2)CC1	-2%	-3%	u	-2%	x
COc1ccc(Nc2ncnc3onc(C)c23)c(OC)c1	x	x	-1%[46 µM]	x	x
O=C(O)CC(c1cccc2ccccc12)n1cccc1 (stereo not given)	-7%	35µM*	2%	u	3%
CCC(=O)n1nc(-c2ccccc2)nc1SCC(=O)Nc1ccc(C)cc1	-1%	7.9µM*	4%	-2%	-22%
Cc1ccc(/C=C(\C#N)C(=O)NC(C)C)o1	u	x	-1%[46 µM]	11%	-19%
O=C(CSc1nc2cc(Cl)ccc2o1)c1cccs1	-2%	14µM*	0%	-1%	-8%[10 µM]
COc1cc(/C=C(\C#N)C(N)=O)ccc1OS(=O)(=O)c1ccc(C)cc1	18µM*	28µM*	-16%	8%	31%[10 µM]
Cc1nc(C)c(C(=O)Nc2ncc([N+](=O)[O-])s2)o1	22µM*	x	u	-9%	-42%
Cc1cccc(C)c1N(CC(=O)Nc1cccc(N(C)S(C)(=O)=O)c1)S(C)(=O)=O	22µM*	-14%	8%	4%	-20%[10 µM]
CNC(=O)C1CCN(C(=O)N2CC(C)Oc3ccc(Cl)cc32)CC1 (stereo not given)	x	x	-15%[46 µM]	x	x
CCCN1CCN(c2ncnc3scc(C4COc5ccccc5O4)c23)CC1 (stereo not given)	2%	x	u	-17%	-3%[10 µM]
CN(CC(=O)N1CCCCCC1)S(=O)(=O)c1cccc2cccnc12	u	-15%	0%	13%	-4%
Cc1ccc(C(=O)Nc2cccc(C(=O)OCc3cc(=O)n4c5c(sc4n3)CCCC5)c2)cc1	x	x	-22%[46 µM]	x	x
Nc1nc2c(s1)COc1ccccc1-2	22µM*	x	u	12%[9.22 µM]	12%[10 µM]
SMILES	ALDH1A1 inh	HPGD block	Lamin A splicing	HTT aggregate	HTT cytoprotect
C=C(C)C(=O)OCCCCCC	8%	1%	x	x	-17%
O=C1CCCN1c1ccc(S(=O)(=O)Oc2ccc(Cl)cc2)cc1[N+](=O)[O-]	-12%	7.9µM*	0%	9%	-60%
COc1ccc(OCc2nn3c(-c4ccco4)nnc3s2)cc1	32µM*	x	-16%	2%	-12%[0.074 µM]
CC(C)C1Cc2c(sc(NC(=S)NC(=O)c3ccccc3)c2C#N)CO1 (stereo not given)	-6%	-25%	1%	-7%	-3%[10 µM]
COc1ccccc1-c1ccc(NC2CCCCC2)nn1	-5%	7.1µM*	-15%	-2%	-17%[10 µM]
O=C(O)CCCNC(=O)/C=C/c1ccco1	22µM*	x	x	-3%	0%
CCOc1ccc(OCC)c(NC(=O)CSc2nc3c(c(=O)n(C)c(=O)n3C)n2C)c1	-2%	-8%	7%	3%	25%
